Source: PubChem BioAssay AID1159580 (chemical genetic matrix, 2015)
Among all 5,500 compounds or so, about 2,000 (36%) were called active. Roughly 18% stayed inconclusive and do not appear here. No stated cut-off is given here; in the data, active means normalized growth mostly below about 0.91 (no sharp cut-off); inconclusive means no clear call, values can overlap the other calls; inactive means mostly above about 0.92. This is one part of the list.

Experiment: chemical genetic growth profiling, strain panel (AID 1159580);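 further: tested at 20 µM; growth read once vehicle control cultures reached saturation at 30 °C; 1 = growth at the plate median or of vehicle wells; lower values mean less growth of the strain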
Conditions: growth OD

Measured: normalized growth

CCc1nc(N)nc(N)c1-c1ccc(Cl)cc1
active: S. cerevisiae deletion strains, locus YKR026C, strain gcn3, active compounds read low 1.2 [resistant]
inactive: S. cerevisiae deletion strains, locus YJR075W, strain HOC1, active compounds read low 0.978 | S. cerevisiae deletion strains, locus YKL009W, strain mrt4, active compounds read low 1.01 | S. cerevisiae deletion strains, locus YKL068W, active compounds read low 1 | S. cerevisiae deletion strains, locus YKL085W, strain MDH1 (second series), active compounds read low 1 | S. cerevisiae deletion strains, locus YKL085W, strain MDH1, active compounds read low 1 | S. cerevisiae deletion strains, locus YKL160W, strain elf1, active compounds read low 0.948 | S. cerevisiae deletion strains, locus YKL190W, strain CNB1, active compounds read low 1.01 | S. cerevisiae deletion strains, locus YKR001C, strain vps1, active compounds read low 0.985 | S. cerevisiae deletion strains, locus YKR091W, strain srl3, active compounds read low 0.977 | S. cerevisiae deletion strains, locus YLL001W, strain dnm1, active compounds read low 0.942 | S. cerevisiae deletion strains, locus YLL026W, active compounds read low 0.992 | S. cerevisiae deletion strains, locus YLL041C, strain sdh2, active compounds read low 0.972 | S. cerevisiae deletion strains, locus YLR027C, strain aat2, active compounds read low 0.984 | S. cerevisiae deletion strains, locus YLR039C, strain RIC1, active compounds read low 1.09 | S. cerevisiae deletion strains, locus YLR058C, strain SHM2, active compounds read low 1.01 | S. cerevisiae deletion strains, locus YLR102C, strain apc9, active compounds read low 1 | S. cerevisiae deletion strains, locus YLR113W, strain HOG1, active compounds read low 1.04 | S. cerevisiae deletion strains, locus YLR221C, strain rsa3, active compounds read low 1 | S. cerevisiae deletion strains, locus YLR258W, strain gsy2, active compounds read low 0.98 | S. cerevisiae deletion strains, locus YLR262C, strain YPT6 (second series), active compounds read low 0.958 | S. cerevisiae deletion strains, locus YLR262C, strain YPT6, active compounds read low 1.15 | S. cerevisiae deletion strains, locus YLR268W, strain sec22, active compounds read low 0.968 | S. cerevisiae deletion strains, locus YLR320W, strain mms22, active compounds read low 0.99 | S. cerevisiae deletion strains, locus YLR330W, strain CHS5, active compounds read low 1.01 | S. cerevisiae deletion strains, locus YLR342W, strain FKS1 (second series), active compounds read low 0.952 | S. cerevisiae deletion strains, locus YLR342W, strain FKS1, active compounds read low 0.989 | S. cerevisiae deletion strains, locus YLR357W, strain rsc2, active compounds read low 0.96 | S. cerevisiae deletion strains, locus YLR370C, strain arc18, active compounds read low 0.972 | S. cerevisiae deletion strains, locus YLR371W, strain rom2, active compounds read low 1.01 | S. cerevisiae deletion strains, locus YLR384C, strain iki3, active compounds read low 0.964 | S. cerevisiae deletion strains, locus YLR418C, strain cdc73, active compounds read low 0.939 | S. cerevisiae deletion strains, locus YML016C, strain PPZ1, active compounds read low 0.999 | S. cerevisiae deletion strains, locus YML032C, strain rad52, active compounds read low 0.952 | S. cerevisiae deletion strains, locus YML120C, strain ndi1, active compounds read low 0.963 | S. cerevisiae deletion strains, locus YML124C, strain tub3, active compounds read low 1 | S. cerevisiae deletion strains, locus YMR058W, strain fet3, active compounds read low 0.988 | S. cerevisiae deletion strains, locus YMR078C, strain ctf18, active compounds read low 0.998 | S. cerevisiae deletion strains, locus YMR125W, strain sto1, active compounds read low 0.932 | S. cerevisiae deletion strains, locus YMR129W, active compounds read low 0.976 | S. cerevisiae deletion strains, locus YMR205C, strain PFK2, active compounds read low 0.956 | S. cerevisiae deletion strains, locus YMR223W, strain ubp8, active compounds read low 0.996 | S. cerevisiae deletion strains, locus YMR231W, strain pep5, active compounds read low 0.974 | S. cerevisiae deletion strains, locus YMR263W, strain SAP30, active compounds read low 1.01 | S. cerevisiae deletion strains, locus YMR307W, strain GAS1, active compounds read low 0.916 | S. cerevisiae deletion strains, locus YNL067W, strain RPL9B, active compounds read low 0.999 | S. cerevisiae deletion strains, locus YNL071W, strain lat1, active compounds read low 0.976 | S. cerevisiae deletion strains, locus YNL128W, strain TEP1, active compounds read low 1.02 | S. cerevisiae deletion strains, locus YNL153C, strain GIM3, active compounds read low 1.01 | S. cerevisiae deletion strains, locus YNL183C, strain NPR1, active compounds read low 0.998 | S. cerevisiae deletion strains, locus YNL209W, strain ssb2, active compounds read low 0.979 | S. cerevisiae deletion strains, locus YNL233W, strain BNI4, active compounds read low 0.991 | S. cerevisiae deletion strains, locus YNL248C, strain rpa49, active compounds read low 0.966 | S. cerevisiae deletion strains, locus YNL250W, strain rad50, active compounds read low 1 | S. cerevisiae deletion strains, locus YNL271C, strain bni1, active compounds read low 0.998 | S. cerevisiae deletion strains, locus YNL298W, strain CLA4, active compounds read low 1 | S. cerevisiae deletion strains, locus YNL307C, strain MCK1, active compounds read low 0.972 | S. cerevisiae deletion strains, locus YNL322C, strain KRE1 (second series), active compounds read low 0.975 | S. cerevisiae deletion strains, locus YNL322C, strain KRE1, active compounds read low 0.967 | S. cerevisiae deletion strains, locus YNR049C, strain mso1, active compounds read low 0.968 | S. cerevisiae deletion strains, locus YNR052C, strain pop2, active compounds read low 0.931 | S. cerevisiae deletion strains, locus YOL006C, strain TOP1, active compounds read low 1.03 | S. cerevisiae deletion strains, locus YOL012C, strain htz1 0.833 | S. cerevisiae deletion strains, locus YOL147C, strain pex11, active compounds read low 0.995 | S. cerevisiae deletion strains, locus YOR001W, strain rrp6, active compounds read low 0.938 | S. cerevisiae deletion strains, locus YOR061W, strain CKA2, active compounds read low 1.01 | S. cerevisiae deletion strains, locus YOR069W, strain VPS5, active compounds read low 1 | S. cerevisiae deletion strains, locus YOR070C, strain gyp1, active compounds read low 0.998 | S. cerevisiae deletion strains, locus YOR080W, strain dia2, active compounds read low 0.951 | S. cerevisiae deletion strains, locus YOR083W, strain WHI5, active compounds read low 0.936 | S. cerevisiae deletion strains, locus YOR106W, strain vam3, active compounds read low 0.946 | S. cerevisiae deletion strains, locus YOR136W, strain idh2, active compounds read low 1.01 | S. cerevisiae deletion strains, locus YOR144C, strain elg1, active compounds read low 1.01 | S. cerevisiae deletion strains, locus YOR184W, strain ser1, active compounds read low 0.979 | S. cerevisiae deletion strains, locus YOR231W, strain MKK1, active compounds read low 1.02 | S. cerevisiae deletion strains, locus YOR265W, strain rbl2, active compounds read low 0.976 | S. cerevisiae deletion strains, locus YOR270C, strain vph1, active compounds read low 0.932 | S. cerevisiae deletion strains, locus YOR290C, strain snf2, active compounds read low 0.896 | S. cerevisiae deletion strains, locus YOR316C, strain cot1, active compounds read low 1 | S. cerevisiae deletion strains, locus YPL051W, strain arl3, active compounds read low 0.981 | S. cerevisiae deletion strains, locus YPL055C, strain LGE1, active compounds read low 1 | S. cerevisiae deletion strains, locus YPL078C, strain atp4, active compounds read low 0.959 | S. cerevisiae deletion strains, locus YPL106C, strain sse1, active compounds read low 0.956 | S. cerevisiae deletion strains, locus YPL240C, strain hsp82, active compounds read low 0.98 | S. cerevisiae deletion strains, locus YPL241C, strain CIN2, active compounds read low 1.01 | S. cerevisiae deletion strains, locus YPL256C, strain CLN2, active compounds read low 1.09 | S. cerevisiae deletion strains, locus YPR119W, strain clb2, active compounds read low 1 | S. cerevisiae deletion strains, locus YPR141C, strain kar3, active compounds read low 1 | S. cerevisiae deletion strains, locus YPR163C, strain tif3, active compounds read low 0.996 | S. cerevisiae deletion strains, locus YPR167C, strain met16, active compounds read low 1.01 | S. cerevisiae deletion strains, strain wtn01, active compounds read low 0.975 | S. cerevisiae strains, strain wild type, active compounds read low 1
